Assay outcomes (PubChem)
uPA generation: cell surface uPA generation inhibition; cell surface uPA generation assay, qHTS; Potency, µM (top dose mostly 38.3 µM), inactives show at the top dose activity change, negative = inhibition, most hits filed as inhibitors; 330,000 compounds, 0.31% hits; active = well fitted inhibition curve with a large enough effect; inconclusive = small, poorly fitted or top-dose-only effect; inactive = no such curve, though single readings can be large or run the other way; tested in mouse RAW 264.7 cells; note: % is set by controls: 0 for no effect and ±100 for the full control effect; nearly all actives have a fitted effect of over 55% in size
Integrin act MD: activates integrin-mediated alleviation for muscular dystrophy; 350,000 compounds, 0.064% hits; AID 624291; alpha7betagal myoblasts, beta-gal FDG fluorescence, 48 h; Potency, µM (highest dose often 38.3 µM), inactives show at the top dose activation, most hits filed as activators;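 note: 100% = response of the positive control SU9516; nearly all actives have a fitted effect of over 60% in size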
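alpha7betagal+/- myoblasts (passage 13, 250/well) treated 48 h at 37C with compounds at 1:260 dilution of DMSO stock. Lysed, then beta-galactosidase activity read as FDG fluorescence (ex 480/em 540) after 30 min, with pre-read for autofluorescence.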
Chronic BCR inh: inhibitors of chronic active B-cell receptor signaling | Potency, µM (series often up to 46.1 µM), inactives show at the highest dose activity change, negative = inhibition, usual class: inhibitors | AID 493014 | 340,000 compounds, 0.05% hits | ABC-DLBCL IkBa-CBG/CBR reporter, luminescence ratio, 4 h; active = well fitted inhibition curve with a large enough effect in the signal ratio, with a control signal flat, not every such curve was filed as active; inconclusive = small, poorly fitted or top-dose-only effect, or effect the other way, or a change in a side signal; the % refers to the signal ratio;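 note: plate controls were basal doxycycline-induced cells for no effect and cells given 10 µM MG132 for full effect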
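Doxycycline induced both beetle luciferases in TMD8 lymphoma cells; IKK-driven degradation limits the IkappaBalpha-fused green signal, while red luminescence normalises for cell number and nonspecific effects. Compounds tested up to 46 uM, 4 hrs.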
RORgamma inh: inhibitors of mouse ROR gamma transcriptional activity; Drosophila S2 Gal4-RORgamma UAS-luciferase reporter, 20 h; 310,000 compounds, 5.4% hits; AID 2551; P51450; Potency, µM (top dose mostly 53.6 µM), for inactives: at the highest dose activity change, negative = inhibition, actives largely listed as inhibitors; note: % is set by controls: 0 for no effect and ±100 for the full control effect; nearly all actives have a fitted effect of over 60% in size
Target sequence (P51450 whole entry, looked up, the tested form may be a part): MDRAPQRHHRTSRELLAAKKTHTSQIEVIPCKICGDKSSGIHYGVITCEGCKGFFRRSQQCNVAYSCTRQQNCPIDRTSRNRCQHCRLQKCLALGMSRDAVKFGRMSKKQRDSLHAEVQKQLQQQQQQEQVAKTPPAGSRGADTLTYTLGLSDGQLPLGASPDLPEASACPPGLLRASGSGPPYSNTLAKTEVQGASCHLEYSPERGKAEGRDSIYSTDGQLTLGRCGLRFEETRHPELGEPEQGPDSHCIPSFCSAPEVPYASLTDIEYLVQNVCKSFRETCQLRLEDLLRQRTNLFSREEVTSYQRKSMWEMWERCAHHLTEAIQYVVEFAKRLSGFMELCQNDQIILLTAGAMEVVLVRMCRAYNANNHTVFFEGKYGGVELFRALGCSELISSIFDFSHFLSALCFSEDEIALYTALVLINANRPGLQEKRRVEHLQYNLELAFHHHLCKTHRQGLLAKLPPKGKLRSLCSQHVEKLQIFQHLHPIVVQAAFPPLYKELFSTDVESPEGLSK
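Schneider cells (Drosophila), stable Gal4 DBD–ROR gamma + UAS-luc; 1 hr cmpd preincubation; Cu2+ induction 700 uM final; 20 hr ambient; luminescence.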
VP16 counter: inhibits Gal4-VP16 luciferase reporter, ROR gamma counter-screen | AID 2546 | Drosophila S2 Gal4-VP16 UAS-luciferase, luminescence, 20 h | 310,000 compounds, 3.5% hits | Potency, µM (series often up to 53.6 µM), inactives show top-dose activity, negative = inhibition, actives largely listed as inhibitors;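 note: Gal4-VP16 expression switched on by copper sulfate through the metallothionein promoter; % is set by controls: 0 for no effect and ±100 for the full control effect; nearly all actives have a fitted effect of over 50% in size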
Mito fusion yeast: blocks mitochondrial division or promotes mitochondrial fusion. S. cerevisiae fusion-defective mutant growth rescue, CellTiterGlo 48 h. Potency, µM (top dose mostly 46.1 µM), without a hit: at the top dose growth rescue (activation), most hits filed as activators. 320,000 compounds, 0.23% hits; note: % of control where 0% means no effect; nearly all actives have a fitted effect of over 45% in size
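Luminescent cell viability in 1536-well qHTS format served as the measure of rescued growth in ts fusion-mutant S. cerevisiae cultured on non-fermentable YPEG for 48 hours at 37C.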
Starred values were filed as active, the others as inactive; u = inconclusive; x = no result shown; [ ] = dose if it differs, or a comment. Hits are enriched below; roughly 5.5% of the tested compounds scored in any of these assays. Unless noted, calls come from the whole dose curve; as a rule, active = well fitted curve in the direction sought with a large enough effect; inconclusive = small, poorly fitted or top-dose-only effect, or another doubt; inactive = no such curve, though single readings can be large; an effect the other way counts as inactive or inconclusive. Potency is the fitted concentration of half-maximal effect.

SMILES | uPA generation | Integrin act MD | Chronic BCR inh | RORgamma inh | VP16 counter | Mito fusion yeast
N#Cc1ccc(NCCNCC(=O)N2N=CCC2C#N)nc1 (stereo not given) | x | x | x | -20% | -5% | x
Cc1ccc2oc(-c3cccc(NC(=O)C4CCCO4)c3)nc2c1 (stereo not given) | -29% | 13% | 10% | u | u | 17%
Cc1ccccc1NC(=S)c1nc2ccccc2[nH]1 | -7% | -41% | -1% | u | u | 10%
CSc1nnc(CCCCCCCCc2nnc(SC)o2)o1 | -12% | -16% | 0% | 5% | -3% | -4%
COc1ccc(-n2ncc3c(N4CCCCC4)ncnc32)cc1 | 1.3µM* | 4% | u | 5µM* | 2µM* | 0%
Cc1ccc2nc(N(CCCN(C)C)C(=O)c3ccc4ncsc4c3)sc2c1 | 4% | -51% | u | 8% | -20% | -15%
CCc1ccc2c(-c3cccc(Cl)c3)nc(=O)n(CC)c2n1 | x | x | x | u | 2% | 12µM*
C[C@H](N)C(=O)NCC(=O)N[C@H]1CSSC[C@@H](C(=O)O)NC(=O)[C@H](CO)NC(=O)[C@H]([C@@H](C)O)NC(=O)[C@H](Cc2ccccc2)NC(=O)[C@H]([C@@H](C)O)NC(=O)[C@H](CCCCN)NC(=O)[C@@H](Cc2c[nH]c3ccccc23)NC(=O)[C@H](Cc2ccccc2)NC(=O)[C@H](Cc2ccccc2)NC(=O)[C@H](CC(N)=O)NC(=O)[C@H](CCCCN)NC1=O | x | x | x | 3% | -2% | x
CN(C)c1ccc(N=Nc2ccccc2Br)cc1 | u | 34% | u | 8.9µM* | u | -14%
COc1ccc(C2=Nn3c(nnc3-c3cccc(OC)c3)SC2)cc1 | x | x | x | 85% | 2% | x
CC1=NN(C(=O)c2cc(C)nn2C)C(O)(C(F)(F)F)C1 (stereo not given) | -2% | -4% | u | 11µM* | u | -19%
COc1ccc(-c2ccc3ccccc3n2)cc1 | -9% | 0% | u | u | u | -4%
CC1(NC(=O)c2cc(Cl)nc3ccccc23)CCS(=O)(=O)C1 (stereo not given) | -10% | -22% | 1% | x | x | 0%
O=C(CCc1nnc(C2CCCCC2)o1)N1CCC(Oc2cccnc2)CC1 | 3% | u | 0% | 9% | 2% | -2%
Cc1c(O)ccc2c1OCO2 | x | x | x | -18%[10 µM] | -5%[10 µM] | x
COC(=O)C#CC(=O)OC | x | x | x | 19% | -10% | x
COc1ccc(/C=N/Nc2nc(N3CCCC3)nc(N3CCCC3)n2)c(OC)c1OC | -7% | -1% | 2% | 7.9µM* | -16% | -8%
C[C@H](NC(=O)c1nc[nH]c1C(=O)N[C@@H](Cc1ccccc1)C(=O)OCc1ccccc1)c1ccccc1 | -6% | -15% | u | 4.5µM* | 7.9µM* | 2%
O=[N+]([O-])c1ccc(OCc2n[nH]c(=S)n2-c2ccccc2)cc1 | -3% | -18% | 1% | 0.32µM* | u | -5%
CCCC(=O)NC(c1ccc(OC)c(OC)c1)c1cc(Cl)c2cccnc2c1O (stereo not given) | -10% | -24% | 7% | 2.8µM* | 5µM* | 7%
C/C(=N/NC(=O)c1ccc(Br)s1)c1ccncc1 | -21% | u | u | 9% | 24% | 5%
COc1ccc(-c2nnc(NC(=O)c3ccc4c(c3)OCCO4)o2)cc1 | -5% | -24% | u | 1.1µM* | 1.3µM* | 8%
O=C(Nc1nnc(-c2ccncc2)o1)c1ccc(Br)s1 | -12% | -10% | u | 0.89µM* | 1.1µM* | -2%
N#Cc1ccc2c(c1)C[C@]1(CCCCN3C(=O)c4ccccc4C3=O)Oc3c(c(=O)oc4ccc(F)cc34)C2O1 | x | x | u | 7%[10 µM] | 4%[10 µM] | -1%[9.22 µM]
Cc1cc(C)nc(-n2nc(C)cc2NC(=O)C(C)C)n1 | 12% | u | 7% | 5µM* | 25% | 9%
SMILES | uPA generation | Integrin act MD | Chronic BCR inh | RORgamma inh | VP16 counter | Mito fusion yeast
CCOc1ccc(NC(=O)c2c(NC(=O)CN3CCN(C)CC3)sc3c2CCC3)cc1 | x | x | -2% | 42% | -1% | -2%
Cc1ccc(C)c(N2CN(Cc3cccnc3)CNC2=S)c1 | 1% | -1% | -7% | -27% | -8% | -8%
CCN(CC)CCNC(=O)c1cc2c(-c3ccc(Cl)cc3)nn(C)c2s1 | u | -2% | u | u | -26% | 2%
CS(=O)(=O)/C(C#N)=C\c1cnc(S(=O)(=O)c2ccccc2)s1 | x | x | u | 10µM* | 7.9µM* | -4%
CCOC(=O)/C=C/S(=O)(=O)c1ccc(NC(C)=O)cc1 | -14% | -68% | u | 3.5µM* | 3.5µM* | 3%
CCOc1ccc(-c2cc(CCCC(=O)NCc3ccco3)no2)cc1 | u | -14% | u | 0.11µM* | u | -7%
COc1ccc(NC(=S)Nc2ccc3nc(C)c(C)nc3c2)cc1 | 5% | -3% | -21% | 11µM* | -3% | -8%
Clc1ccc(-c2cn3cc(Cl)ccc3n2)cc1 | u | u | u | 10µM* | 13µM* | -6%
Fc1ccc(N2CCN(c3nc(CN4CCOCC4)nc4scc(-c5ccccc5)c34)CC2)cc1 | u | 7% | -1% | 10µM* | -20% | -6%
Clc1ccc(OCCn2cnc3ccccc32)cc1 | 2% | -43% | 13% | 4µM* | 10% | 7%
COc1ccc(N2CCN(S(=O)(=O)c3ccc(-c4ccno4)cc3OC)CC2)cc1 | x | x | -21% | x | x | x
CCOC(=O)c1ccc(NC(=S)Nc2ccccn2)cc1 | -2% | 2% | u | 3.2µM* | -5%[0.365 µM] | 2%
Brc1ccc(OCc2nc(-c3ccccn3)n[nH]2)cc1 | -9% | 0% | u | 14µM* | u | -4%
O=C1CC(N2CCN(S(=O)(=O)c3ccccc3F)CC2)C(=O)N1c1ccccc1F (stereo not given) | 10% | u | x | x | x | x
CC(C)(CO)C(O)C(=O)NCCC#N (stereo not given) | 8% | -18% | 3% | 19% | -19% | -2%
O=C(CCCN1C(=O)/C(=C/c2cccs2)SC1=S)NNC(=O)c1ccccc1O | -1% | -7% | u | -34%[10 µM] | u | 0%
O=C(Nc1ccc(Cl)cc1Cl)NC1CCCC1 | -4% | 10% | u | 14% | 5% | 11%
Cc1ccc(-n2c(-c3ccc(Cl)cc3)n[nH]c2=S)c(C)c1 | -12% | 0% | u | 1.4µM* | 1.1µM* | 2%
CNC(=S)NNC(=O)CNc1ccc(C)c(Cl)c1 | 4% | -12% | -3% | 5.6µM* | 13µM* | -3%
N#CC(c1ccc(Cl)cc1)c1nc2ccccc2nc1C(F)(F)F (stereo not given) | 1% | -5% | 12% | u | 10µM* | -6%
